This is a sample that favours compounds with a hit; in the whole collection about 8.1% have one here.
SW480 rerep – induces DNA re-replication in SW480 colon adenocarcinoma cells | SW480 DNA re-replication, Hoechst DNA content imaging, 48 h | Potency, µM (titrated, usually from 46.1 µM), without a hit: top-dose re-replication activation, most hits filed as activators | actives 1.8% (n = 340,000) | AID 624297; note: % of control where 0% means no effect; nearly all actives have a fitted effect of over 55% in size
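DNA re-replication was detected as more nuclei of elevated Hoechst intensity after 48 hr exposure to compound (23 nL pinned per well of 250 cells).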
KB-V1 cytotox – KB-V1 MDR subline cytotoxicity | KB-V1 MDR cells viability, CellTiter-Glo, 72 h | Potency, µM (titrated, usually from 46.1 µM), most hits filed as cytotoxic | actives 3.4% (n = 400,000); note: % is set by controls: 0 for no effect and ±100 for the full control effect; nearly all actives have a fitted effect of over 60% in size
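Cytotoxicity toward P-gp-expressing KB-V1 cells was determined as loss of CellTiter-Glo luminescence after 72 h at 37 degrees C. Compounds were tested in quantitative HTS format across a concentration range, with curves fitted to normalized data.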
KB-3-1 tox – kills parental KB-3-1 adenocarcinoma cells; KB-3-1 viability, CellTiter-Glo ATP luminescence, 72 h; Potency, µM (titrated, usually from 46.1 µM), usual class: cytotoxic; actives 1.4% (n = 400,000); note: % is set by controls: 0 for no effect and ±100 for the full control effect; nearly all actives have a fitted effect of over 60% in size
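Cells are dispensed, compounds pinned in, plates held at 37 °C for 72 h, then CellTiter-Glo is added and luminescence read after 10 minutes. Cell line: parental KB-3-1 in phenol-red-free DMEM, 10% FBS.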
MCF10A rerep – induces DNA re-replication in MCF 10a normal breast cells; MCF 10A DNA re-replication, Hoechst nuclear intensity, 48 h; Potency, µM (doses to about 46.1 µM), for inactives: top-dose activity, positive = re-replication, actives largely listed as activators; actives 2.9% (n = 350,000); note: % of control where 0% means no effect; nearly all actives have a fitted effect of over 50% in size
ELG1 DNA repair – blocks ELG1-dependent DNA repair in HEK293T cells; HEK293T ELG1-luciferase reporter, luminescence, 16 h; DNA damage induced by 5-fluorouridine; actives 2.3% (n = 330,000); Potency, µM (top dose mostly 46.1 µM), without a hit: at the top dose activity change, negative = inhibition, hits mostly inhibitors; note: % is set by controls: 0 for no effect and ±100 for the full control effect; nearly all actives have a fitted effect of over 55% in size
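Overnight (16 hr) co-exposure of 2,000 cells/well to 5-fluorouridine and compound at 37 °C preceded detection. Luciferase was quantified via ONE-Glo luminescence; loss of signal denotes inhibition.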
An asterisk follows results filed as active; i = inactive; ? = inconclusive; . = no result shown; [ ] = another dose, or the depositor's remark. Calls come from the whole dose curve; as a rule, active = well fitted curve in the direction sought with a large enough effect; inconclusive = small, poorly fitted or top-dose-only effect, or another doubt; inactive = no such curve, though single readings can be large; an effect the other way counts as inactive or inconclusive. Potency is the fitted concentration of half-maximal effect.

SMILES	SW480 rerep	KB-V1 cytotox	KB-3-1 tox	MCF10A rerep	ELG1 DNA repair
Cc1cccc(Nc2nnc(-c3ccc(N4CCOCC4)c([N+](=O)[O-])c3)c3ccccc23)c1	30%	i	?	17%	8.2µM*
COc1ccc(C(=O)/C=C/C(=O)N(CC(=O)NC2CCCCC2)CC2CCCO2)c(O)c1 (stereo not drawn)	-21%	?	?	12µM*	?
N=c1c(C(=O)NCc2ccccc2)cc2c(=O)n3ccccc3nc2n1CCCN1CCOCC1	9.2µM*	i	?	3.7µM*	0%
COC(=O)c1sc(-c2ccc(C(C)(C)C)cc2)cc1NC(=O)c1ccccc1C(=O)O	2%	i	i	?	?
CCCOc1ccc(-c2nc(C#N)c(N3CCC(C(N)=O)CC3)o2)cc1	-1%	23µM*	i	?	-13%
O=S(=O)(NCCc1ccncc1)c1ccc(S(=O)(=O)N2CCCCCC2)cc1	1%	18µM*	i	?	?
CCCCc1ccc(-c2nn[nH]n2)nc1	.	i	i	.	.
COc1cccc(NC(=O)Cn2cc(C=O)c3ccccc32)c1	2%	?	i	3%	?
CC1(C)CCCC2(C)C(OCCO)=CC(=O)C=C12 (stereo not drawn)	.	i	i	.	.
O=C(NCCc1ccc(Cl)cc1)C(=O)NCC(c1ccco1)S(=O)(=O)c1ccc(Cl)cc1 (stereo not drawn)	.	i	?	.	.
CCOCCCNC(=S)N1CCCN(c2nc3cc(C)ccc3cc2C#N)CC1	5%	i	i	0%	?
CCN1CCN(c2ccc(S(=O)(=O)N3CCCCC3)cc2NC(=O)COc2ccc(F)cc2Cl)CC1	26%	i	?	8%	-17%
CC(CNC(=O)Cn1c(-c2cccs2)cc2cc(Cl)ccc21)c1ccccc1 (stereo not drawn)	.	i	i	.	.
CCn1nc(NC(=O)c2ccncc2)c2cc3ccccc3nc21	5%	i	i	?	?
CCOc1cc(C(=S)N2CCCCC2)ccc1OS(=O)(=O)c1ccc(Cl)cc1	20%	2.9µM*	?	?	?
CC1=Nc2ccccc2N=C(NC(=O)CSC(=S)N2CCCCC2)C1c1ccccc1 (stereo not drawn)	0%	?	i	30%	21µM*
Cc1ccc(-c2cc(=O)c3ccccc3[nH]2)cc1	?	?	?	13µM*	?
CCOC(=O)N1CCN(C(=O)C2COc3ccccc3O2)CC1 (stereo not drawn)	-2%	i	i	-1%	0%
O=C(/C=C/c1ccco1)NC(=S)Nc1cccc(-c2nc3ccccc3o2)c1	9.2µM*	8.2µM*	?	3.7µM*	?
CC(C)(C)CC(=O)N1CCC(c2nc3c(nnn3Cc3c(F)cccc3Cl)c(=O)[nH]2)CC1	?	i	i	3%	16µM*
Cc1nc2ccccc2c(=O)n1NC(=O)c1ccc(Cl)c(Cl)c1	-31%	i	i	1%	2%
COc1ccc(N2CCN(S(=O)(=O)c3cc(-c4cc(C)no4)ccc3C(C)C)CC2)cc1	-2%	?	i	13%	7.3µM*
COc1ccc(S(=O)(=O)Nc2ccc3cn[nH]c3c2)cc1C	-1%	?	i	2%	?
CS(=O)(=O)N(CC(=O)N/N=C/c1cccc2c1OCCO2)c1ccccc1Br	-7%	i	i	-9%	-4%
O=C(CCCOc1ccc(Cl)cc1Cl)Nc1cccnc1	-5%	18µM*	i	-1%	?
SMILES	SW480 rerep	KB-V1 cytotox	KB-3-1 tox	MCF10A rerep	ELG1 DNA repair
CC1CC(C)(C)Nc2ccc(OC(=O)c3ccco3)cc21 (stereo not drawn)	?	?	?	15µM*	?
CC(=O)c1cccc(-c2ccnc3c2CC(C(=O)NCC2CCOCC2)O3)c1 (stereo not drawn)	.	i	4.6µM*	.	.
COC(=O)c1ccc(/C=C/C(=O)OCC(=O)Nc2sccc2C(N)=O)cc1	1%	i	i	?	?
COC(=O)C1=CN(c2ccc(Oc3ccccc3)cc2)C(N)=C(C#N)C1c1ccccc1 (stereo not drawn)	.	?	i	.	.
CCn1cc([N+](=O)[O-])c(C(=O)Nc2nc(-c3ccc(C)c(C)c3)c(C)s2)n1	?	i	i	8.2µM*	-4%
CO/N=C/c1ccc(N2CCN(C(=O)c3ccc(C)cc3)CC2)c([N+](=O)[O-])c1	1%	9.2µM*	?	19%	21µM*
CCCCC(=O)NC(NC(=S)N1CCOCC1)C(Cl)(Cl)Cl (stereo not drawn)	0%	i	i	0%	-1%
O=C(CC1C(=O)NCCN1C(=O)Nc1ccccc1)Nc1cc(Cl)cc(Cl)c1 (stereo not drawn)	?	i	i	?	-4%
CCOc1ccc(C(=O)N(Cc2ccccc2)c2cccc(C)c2)cc1OC	-4%	?	i	?	19%
COc1cc(CN2C(=O)C(C)ON=C2c2cccs2)cc(OC)c1 (stereo not drawn)	.	?	i	.	.
O=C(Cc1cccs1)NC(c1ccccc1)c1ccccc1	-12%	i	i	-45%	24%
Oc1ccc(/C=N/Nc2ccnc3cc(Cl)ccc23)cc1O	16µM*	i	i	23%	27%
CCC(=O)N1CCN(c2ccc(NC(=O)c3cc4ccccc4o3)cc2Cl)CC1	-1%	9.2µM*	?	?	5.8µM*
CCN(C(=S)NC(=O)c1ccccc1Br)C1CCCCC1	0.52µM*	i	i	3%	5%
COc1ccc(CN(C(=O)c2ccc3c(c2)OCCO3)C(C(=O)NC2CCCCC2)c2ccc3ncccc3c2)cc1 (stereo not drawn)	6%	i	i	13µM*	-19%
O=C(Cc1ccc(Br)cc1)NC1CCN(Cc2ccccc2)CC1	4%	18µM*	?	?	?
CCN1C=C(Cc2ccc(F)cc2)C2=C(C1)C(c1ccc(F)cc1)C(C#N)=C(N)O2 (stereo not drawn)	?	16µM*	?	?	-10%
Cc1ccc(/C(C#N)=C\c2ccc(N3CCOCC3)o2)cc1	-1%	i	i	-4%	?
CCCc1ccc(S(=O)(=O)N2CCN(C(C)C(=O)NCc3ccc(OC)cc3)CC2)cc1 (stereo not drawn)	-12%	?	i	4%	?
O=S(=O)(c1ccc(Br)cc1)N1CCN(c2ccc3nnc(-c4ccccc4)n3n2)CC1	-1%	i	i	0%	-9%
